# The panel holds about 79,000 compounds, 15% with a hit somewhere; the sample as a whole holds those more often. A number with no mark means an inactive call. Activity calls are given as the source filed them. No stated cut-off is given here; in the data, active means growth inhibition above about 70%; inactive means the rest.
# What was measured:
# [1] = NCI Yeast Anticancer Drug Screen. Data for the rad50 strain (AID 155);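 further: 0% = growth of vehicle-only cultures of the same strain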; conditions: S. cerevisiae rad50 strain growth inhibition, stronger effect = higher value
# Procedure, shortened: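 Readout: growth inhibition relative to vehicle-treated cultures. Compound exposure was carried out in a genetically defined yeast strain deficient in DNA damage repair.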
# [2] = NCI Yeast Anticancer Drug Screen. Data for the mec2-1 strain (AID 157); conditions: S. cerevisiae mec2-1 strain, stronger effect = higher value
# Procedure, shortened: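 Strain: mec2-1 (DNA repair/cell cycle alteration). Compound exposure, then growth measured; inhibition expressed relative to vehicle.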
# [3] = NCI Yeast Anticancer Drug Screen. Data for the sgs1 mgt1 strain (AID 161);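 further: 0% = growth of cultures given vehicle only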; conditions: S. cerevisiae sgs1 mgt1 strain, stronger effect = higher value
# Procedure, shortened: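 Inhibition of yeast growth, normalised to vehicle-treated controls, is reported for a strain bearing genetic alterations in DNA damage repair.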
# [4] = NCI Yeast Anticancer Drug Screen. Data for the cln2 rad14 strain (AID 165);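 further: 0% = growth equal to vehicle treated cultures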; conditions: S. cerevisiae cln2 rad14 strain, stronger effect = higher value
# Procedure, shortened: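 Compounds are applied to the cln2 rad14 yeast strain, and growth is then compared with that of vehicle-treated cultures to give inhibition.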
# [5] = NCI Yeast Anticancer Drug Screen. Data for the bub3 strain (AID 167); conditions: S. cerevisiae bub3 mutant strain, stronger effect = higher value
# Procedure, shortened: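 Readout: yeast growth inhibition, expressed relative to vehicle-only wells. The test organism is a mutant strain from a panel with lesions in DNA repair or checkpoint genes.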
# [6] = NCI Yeast Anticancer Drug Screen. Data for the mlh1 rad18 strain (AID 175); conditions: S. cerevisiae mlh1 rad18 strain growth inhibition, stronger effect = higher value
# Procedure, shortened: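 Read-out is yeast growth inhibition, calculated against vehicle-only controls. The compound was applied to a strain engineered with DNA damage repair alterations.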
# [7] = at 5.0 µM (retest, dose inferred, filed as 0.5)
# [8] = at 50.0 µM (retest, dose inferred, filed as 5.0)
SMILES,"growth inhibition [1, 7]","growth inhibition [1, 8]",growth inhibition ([1]; at 50.0 µM),"growth inhibition [2, 7]","growth inhibition [2, 8]",growth inhibition ([2]; at 50.0 µM),"growth inhibition [3, 7]","growth inhibition [3, 8]",growth inhibition ([3]; at 50.0 µM),"growth inhibition [4, 7]","growth inhibition [4, 8]",growth inhibition ([4]; at 50.0 µM),"growth inhibition [5, 7]","growth inhibition [5, 8]",growth inhibition ([5]; at 50.0 µM),"growth inhibition [6, 7]","growth inhibition [6, 8]",growth inhibition ([6]; at 50.0 µM)
Oc1c(Cl)cc(Cl)cc1Cl.[Cu+2],6%,95% (active),99.7% (active),-28%,98% (active),99.5% (active),-4%,94% (active),99.8% (active),-9%,97% (active),98.2% (active),-10%,97% (active),99.5% (active),0%,98% (active),99.3% (active)
Cc1ccc2c(c1)N(CCN(CCCl)CCCl)c1c(ccc3ccccc13)S2,0%,83% (active),90.2% (active),-1%,87% (active),67.2%,-9%,84% (active),93.4% (active),-6%,79% (active),75.4% (active),-1%,82% (active),34.7%,11%,84% (active),91.9% (active)
N=C(N)c1ccc(NN=Nc2cccc3c2Oc2ccccc2O3)cc1,48%,89% (active),80% (active),20%,84% (active),78.1% (active),32%,90% (active),74.6% (active),14%,69%,71% (active),10%,80% (active),83.5% (active),17%,83% (active),70.2% (active)
c1ccc([As+](c2ccccc2)(c2ccccc2)c2cccc3ccccc23)cc1,88% (active),99% (active),99% (active),90% (active),99% (active),99.1% (active),93% (active),100% (active),98.7% (active),86% (active),99% (active),99% (active),90% (active),99% (active),98.8% (active),88% (active),99% (active),98.8% (active)
CCc1cc(C)cc2[n+]1CC=C2,-8%,83% (active),98% (active),-5%,95% (active),96.4% (active),-5%,98% (active),98.3% (active),-1%,92% (active),98.1% (active),-2%,87% (active),98% (active),-6%,93% (active),97.8% (active)
CC(=O)C(CN1CCOCC1)C(c1ccccc1)c1c(O)c2ccccc2oc1=O (stereo not given),7%,73% (active),-1.6%,5%,75% (active),-12.3%,3%,80% (active),9.4%,5%,79% (active),0.25%,22%,83% (active),21.9%,6%,81% (active),-13.5%
CN(Cc1ccccc1)CC(O)c1cccc(I)c1 (stereo not given),-3%,18%,49.5%,-3%,9%,11.3%,-2%,36%,51.6%,1%,11%,31.6%,0%,35%,56.2%,-4%,24%,27.2%
CC(CCc1ccccc1)NC(C)C(O)c1ccc(O)cc1 (stereo not given),1%,32%,49%,4%,55%,28.6%,23%,66%,52.2%,9%,42%,68.3%,9%,40%,64.8%,45%,71% (active),78.1% (active)
COc1cc(/C=C/[N+](=O)[O-])cc(Br)c1OC,86% (active),98% (active),90.6% (active),79% (active),99% (active),92.3% (active),83% (active),98% (active),92.5% (active),55%,97% (active),90.2% (active),97% (active),98% (active),91.5% (active),89% (active),98% (active),91.7% (active)
CNP(=O)(Oc1cc(Cl)c(Cl)cc1Cl)N1CCN(c2ccccc2)CC1 (stereo not given),12%,81% (active),98.8% (active),36%,48%,98% (active),8%,72% (active),98% (active),25%,53%,97.8% (active),11%,86% (active),97.5% (active),-5%,91% (active),97.4% (active)

# Source: PubChem BioAssay (NCI)
